Among the test systems are NCI-H23 lung; NCI-H226 lung; NCI-H322M lung; HOP-62 NSCLC; NCI-H460 lung; HOP-92 NSCLC; NCI-H522 lung; A549/ATCC NSCLC; 786-0 renal; COLO 205 colon; DU-145 prostate; K-562 leukemia; MALME-3M melanoma; MDA-MB-231 breast; RXF 393 renal; SF-268 CNS; SF-295 CNS; SF-539 CNS; UACC-257 melanoma; M14 melanoma.
What all share (experiment): NCI-60 one-dose screen, 48 h (100 = growth as untreated, 0 = no growth, -100 = all killed)
Holding throughout (conditions): 10 µM unless noted

The panel holds about 83,000 compounds, 20% with a hit somewhere; the sample as a whole holds those more often.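 In brief: 96-well plates, 48 h treatment, single concentration, percent growth endpoint.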 Values without a mark were called inactive. Active and inactive are the calls of the source. Rule for the calls: active = growth percent below 10; inactive = the rest.

As for `COc1ccc(-c2cc(-c3nnc(SC/C(=N\O)c4ccccc4)n3-c3ccccc3)c3ccccc3n2)cc1`, the growth with NCI-H23 lung is 94.6%; in the test on NCI-H226 lung it was 96.2%; in the test on NCI-H322M lung, 101%; with HOP-62 NSCLC, 91.1%; in the test on NCI-H460 lung, 104%; in the test on HOP-92 NSCLC, 94.8%. The growth in the test with NCI-H522 lung was 87.2%; with A549/ATCC NSCLC, 96.8%; in the test on 786-0 renal, 113%; with COLO 205 colon, 91.1%; in the test on DU-145 prostate it was 111%; with K-562 leukemia it was 113%. Moreover, the growth with MALME-3M melanoma is 100%; in the test with MDA-MB-231 breast, 103%; with RXF 393 renal it was 117%; in the test on SF-268 CNS, 102%; with SF-295 CNS, 104%; in the test on SF-539 CNS it was 102%. Further, the growth is 104% with UACC-257 melanoma and 116% in the test on M14 melanoma.
Turning to `CCCC(=O)Oc1ccc(/C(=C(\C)c2ccc(OC)cc2)c2ccc(OCCN3CCCCC3)cc2)cc1`, the growth in the test with NCI-H23 lung is 79.3%; with NCI-H226 lung, 83.5%; with NCI-H322M lung, 89.7%; with HOP-62 NSCLC, 86.1%; in the test with NCI-H460 lung, 87.1%; in the test with HOP-92 NSCLC it was 69%. The growth in the test on NCI-H522 lung was 78.9%; with A549/ATCC NSCLC it was 76.8%; in the test with 786-0 renal, 67.1%; in the test on COLO 205 colon, 67.6%; in the test with DU-145 prostate, 87.1%; in the test with K-562 leukemia it was 21.9%. Also, the growth is 61.9% with MALME-3M melanoma; 109% in the test with MDA-MB-231 breast; 66.2% in the test with RXF 393 renal; 83.1% in the test on SF-268 CNS; 61.5% with SF-295 CNS; 65.5% in the test with SF-539 CNS. Also, the growth in the test on UACC-257 melanoma was 68.5%; in the test on M14 melanoma, 33.8%.
Take `C[C@]12CC[C@@H]3c4ccc(O)c(N)c4CC[C@H]3[C@@H]1CC[C@@H]2O`: the growth with NCI-H23 lung was 101%; in the test on NCI-H226 lung, 112%; in the test on NCI-H322M lung, 114%; with HOP-62 NSCLC, 143%; in the test on NCI-H460 lung, 102%; with HOP-92 NSCLC, 140%. The growth is 82.6% with NCI-H522 lung; 99.9% with A549/ATCC NSCLC; 118% in the test with 786-0 renal; 123% in the test with COLO 205 colon; 110% in the test on DU-145 prostate; 79.8% in the test with K-562 leukemia. For the same compound, the growth in the test with MALME-3M melanoma was 129%; with MDA-MB-231 breast, 115%; in the test with RXF 393 renal it was 116%; in the test with SF-268 CNS, 98.9%; in the test with SF-295 CNS, 108%; with SF-539 CNS, 106%. Also, the results for the growth in the test on UACC-257 melanoma and in the test with M14 melanoma were 82.5% and 100%, respectively.
As for `Cc1c(F)cccc1NC(=O)c1sc2nc3c(cc2c1N)CCCCC3`, the growth in the test with NCI-H23 lung is 79.6%; in the test on NCI-H226 lung, 56.8%; with NCI-H322M lung it was 85.8%; with HOP-62 NSCLC, 50.3%; with NCI-H460 lung, 56.7%; in the test on HOP-92 NSCLC, 70.5%. The growth is 20% with NCI-H522 lung; 73.9% in the test on A549/ATCC NSCLC; 75.7% with 786-0 renal; 74.2% in the test with COLO 205 colon; 69.1% in the test on DU-145 prostate; 12.5% with K-562 leukemia. The growth was 55% with MALME-3M melanoma; 83.6% in the test with MDA-MB-231 breast; 69.5% in the test on RXF 393 renal; 83.4% in the test on SF-268 CNS; 55.3% in the test with SF-295 CNS; 66.9% in the test on SF-539 CNS. In addition, the growth was 52.3% with UACC-257 melanoma and 28.2% in the test with M14 melanoma.
On to `Nc1nccc2c1ccn2-c1ccc(NC(=O)c2ccc(N3CCOCC3)c(C(F)(F)F)c2)cc1`, for which the growth is 33% in the test with NCI-H23 lung; 63.1% with NCI-H226 lung; 38.9% in the test on NCI-H322M lung; -43% (active) with HOP-62 NSCLC; 1.76% (active) in the test with NCI-H460 lung; -25% (active) in the test with HOP-92 NSCLC. Further, the growth was 23.1% in the test with NCI-H522 lung; 11.9% with A549/ATCC NSCLC; -45.5% (active) with 786-0 renal; -54.7% (active) in the test on COLO 205 colon; 48.3% in the test on DU-145 prostate; 1.22% (active) with K-562 leukemia. For the same compound, the growth with MALME-3M melanoma was -18.1% (active); with MDA-MB-231 breast it was -3.15% (active); with RXF 393 renal, -77.4% (active); in the test with SF-268 CNS, 18.2%; in the test with SF-295 CNS, -59.6% (active); with SF-539 CNS, 7.48% (active). For the same compound, the growth in the test on UACC-257 melanoma is 32.7%; in the test with M14 melanoma, -61.8% (active).
As to `COC1=C(OC)C(=O)C=CC1=O`, the growth is 111% in the test on NCI-H23 lung; 107% with NCI-H226 lung; 101% with NCI-H322M lung; 117% in the test with HOP-62 NSCLC; 118% with NCI-H460 lung; 110% with HOP-92 NSCLC. For the same compound, the growth was 63.7% in the test with NCI-H522 lung; 109% with A549/ATCC NSCLC; 103% in the test on 786-0 renal; 99.8% in the test with COLO 205 colon; 114% in the test on DU-145 prostate; 7.24% (active) in the test on K-562 leukemia. Further, the growth in the test with MALME-3M melanoma was 114%; in the test with MDA-MB-231 breast, 101%; with RXF 393 renal, 114%; in the test with SF-268 CNS, 109%; in the test with SF-295 CNS, 113%; in the test with SF-539 CNS it was 110%. The growth in the test on UACC-257 melanoma is 110%; with M14 melanoma it was 116%.
`CCCCCCCCCCCCCCCCCCNCc1ccc(Cl)cc1`: the growth was -65.4% (active) in the test with NCI-H23 lung; 4.03% (active) in the test with NCI-H226 lung; 9.39% (active) in the test with NCI-H322M lung; -77.7% (active) in the test with HOP-62 NSCLC; -71.6% (active) in the test on NCI-H460 lung; -78% (active) with HOP-92 NSCLC. Further, the growth is -82.5% (active) in the test with NCI-H522 lung; -80.7% (active) in the test with A549/ATCC NSCLC; -75.1% (active) in the test on 786-0 renal; -83.9% (active) in the test with COLO 205 colon; -91.3% (active) in the test on DU-145 prostate; -65.7% (active) with K-562 leukemia. The growth in the test on MALME-3M melanoma was -57.6% (active); with MDA-MB-231 breast, -72.9% (active); in the test with RXF 393 renal it was -74.4% (active); in the test with SF-268 CNS, -63.5% (active); with SF-295 CNS it was -46.8% (active); in the test with SF-539 CNS, -88.1% (active). The growth is 38.9% in the test on UACC-257 melanoma and -72.2% (active) in the test on M14 melanoma.
With `CS(=O)(=O)Nc1cccc(-c2ccc3ncnc(Nc4ccc(F)c(Cl)c4)c3c2)c1`, the growth is 42.6% in the test with NCI-H23 lung; 44.5% in the test on NCI-H226 lung; 15% with NCI-H322M lung; 39.8% with HOP-62 NSCLC; 20% in the test on NCI-H460 lung; 34.6% in the test on HOP-92 NSCLC. Besides, the growth was -23.6% (active) with NCI-H522 lung; 25.3% in the test on A549/ATCC NSCLC; -6.08% (active) with 786-0 renal; -33.3% (active) in the test on COLO 205 colon; 28.4% in the test on DU-145 prostate; 11.2% in the test with K-562 leukemia. Also, the growth with MALME-3M melanoma is 31%; in the test on MDA-MB-231 breast it was -2.84% (active); with RXF 393 renal, 23.7%; with SF-268 CNS, 38.9%; in the test on SF-295 CNS, 3.13% (active); in the test with SF-539 CNS it was 25.9%. Further, the growth in the test on UACC-257 melanoma is 49.4%; with M14 melanoma, 10.5%.
